PubChem BioAssay (EPA / NIEHS)
Active and inactive are the calls of the source. How the source made its calls: active means hit-call score of the fitted dose curve at least 0.9, where 1 is the maximum; inactive means score below 0.9.

experiment: ATG_Sox_CIS: Attagene CIS-FACTORIAL HepG2 Assay for human SRY-box transcription factor (SOX) (AID 2282960); conditions: HepG2 Attagene cis-factorial SOX reporter, mRNA; actives raise or lower the signal
Protocol: ATG_CIS is a cell-based, multiplexed-readout assay that uses HepG2, a human liver cell line, with measurements taken at 24 hours after chemical dosing in a 24-well plate.ATG_Sox_CIS is one of 52 assay component(s) measured or calculated from the ATG_CIS assay. It is designed to make measurements of mRNA induction, a form of inducible reporter, as detected with fluorescence intensity signals by Reverse transcription polymerase chain reaction (RT-PCR) and Capillary electrophoresis technology.Data from the assay component ATG_Sox_CIS was analyzed into 1 assay endpoint. This assay endpoint, ATG_Sox_CIS, was analyzed with bidirectional fitting relative to DMSO as the negative control and baseline of activity. Using a type of inducible reporter, measures of mRNA for gain or loss-of-signal activity can be used to understand the reporter gene at the transcription factor-level as they relate to the gene SOX1. Furthermore, this assay endpoint can be referred to as a primary readout, because this assay has produced multiple assay endpoints where this one serves a reporter gene function. To generalize the intended target to other relatable targets, this assay endpoint is annotated to the dna binding intended target family, where the subfamily is HMG box protein.
Human liver HepG2 cells are transiently transfected with multiple reporter transcription units (MRTUs) in 6-well plates using FuGene 6 reagent (Roche; 3 ml FuGene/1 mg DNA). The MRTU constructs are regulated by a cis-regulating element (promoter). […] A major difference between the CIS and TRANS system is that in CIS activities of endogenous TFs are measured, whereas the TRANS assay evaluates changes in activities of exogenous, chimeric NR-Gal4 proteins. […] At the end of 24 hour incubation, total RNA was isolated using TriZol reagent (Invitrogen). The isolated RNA is then reverse-transcribed using oligo(dT) primer and Mo-MLV reverse transcriptase (Invitrogen) with DNAse I (Ambion) treatment for 30 min. The one-tenth of the produced cDNA was amplified by PCR using Taq DNA polymerase (Invitrogen) and two reporter sequence-specific primers. The PCR products were fluorescently labeled by primer extension with 6-arboxyfluorescein (6-FAM) 5'-labeled reporter sequence-specific primer (2 min at 95 C, 20 s at 68 C and 10 min at 72 C) and these products were digested with 5U of HpaI (New England Biolabs) for 2h at 37 C. The fragments were purified using Qiaquick PCR columns (Qiagen), analyzed on an ABI 3130xL genetic analyzer (Applied Biosystems) with peak positions identified by using a set of X-rhodamine (ROX)-labeled MapMarker1000 molecular weight standards (BioVentures). The raw capillary electrophoresis data was processed using Attagraph software (Attagene).

SMILES | outcome | AC50
N#CCN(CC#N)CCN(CC#N)CC#N | inactive | –
CC1=C(CC=O)C(C)(C)CCC1 | inactive | –
CN(C)c1ccc(C(c2ccccc2)c2ccc(N(C)C)cc2)cc1 | inactive | –
CCCC(=O)OC/C=C(\C)CCC=C(C)C | inactive | –
c1cc(N(CC2CO2)CC2CO2)ccc1Cc1ccc(N(CC2CO2)CC2CO2)cc1 (stereo not given) | inactive | –
O=C(O)/C=C\C(=O)O | inactive | –
COC(=O)CCSCCC(=O)OC | inactive | –
c1ccc(CNc2ncnc3nc[nH]c23)cc1 | inactive | –
Cc1cc2nc3c(=O)[nH]c(=O)nc-3n(C[C@H](O)[C@H](O)[C@H](O)CO)c2cc1C | inactive | –
O=[N+]([O-])c1ccc2nc[nH]c2c1 | inactive | –
CC1=C(CC(=O)O)c2cc(F)ccc2/C1=C\c1ccc(S(C)=O)cc1 (stereo not given) | inactive | –
CCC(C)=NO | inactive | –
NC(N)=Nc1nc(CSCCC(N)=NS(N)(=O)=O)cs1 | inactive | –
O=[N+]([O-])c1ccccc1C(F)(F)F | inactive | –
COC(=O)/C=C\C(=O)OC | – | 100 µM (active)
C=C(C)C(=O)OCC1CCCO1 (stereo not given) | inactive | –
CCCCOC(=O)COc1ccc(Cl)cc1Cl | inactive | –
O=C1CCCCCCCCCCCCCC1 | inactive | –
CC/C=C/CCO | inactive | –
CC1=NN(c2cc(Cl)c(S(=O)(=O)O)cc2Cl)C(=O)C1N=Nc1ccc(S(=O)(=O)O)cc1 (stereo not given) | inactive | –

SMILES | outcome | AC50
CCOc1ccc2c(c1)C(C)CC(C)(C)N2 (stereo not given) | inactive | –
Cc1ccccc1S(=O)(=O)O | – | 27 µM (active)
COc1cccc(OC)c1C(=O)O | inactive | –
COc1c2occc2cc2ccc(=O)oc12 | inactive | –
CCCCNC(N)=O | inactive | –
Cc1cc(C)c(S(=O)(=O)O)cc1N=Nc1cc(S(=O)(=O)O)c2ccccc2c1O | inactive | –
CCC(=O)OCc1ccc(OC)cc1 | inactive | –
O=C(Oc1ccccc1)c1ccccc1 | inactive | –
C=CCOC(=O)C(=C)C | inactive | –
CCCCCC1CCCC(=O)O1 (stereo not given) | inactive | –
CC/C=C\CC1=C(C)CCC1=O | inactive | –
COCCCN | inactive | –
O=C(O)Cc1c[nH]c2ccccc12 | inactive | –
CCCCCCC1CCC(=O)O1 (stereo not given) | inactive | –
c1cc[c]([Bi]([c]2ccccc2)[c]2ccccc2)cc1 | inactive | –
[O-][n+]1ccc(Cl)cc1 | inactive | –
CCCC[N+]1(C)CCCC1 | inactive | –
CC(=O)c1nccs1 | inactive | –
CC(C)(C)NC(=O)[C@@H]1CN(Cc2cccnc2)CCN1C[C@@H](O)C[C@@H](Cc1ccccc1)C(=O)N[C@H]1c2ccccc2C[C@H]1O | inactive | –
CCCCCCC1CCCC(=O)O1 (stereo not given) | inactive | –
